ST2 IL33 inh = IL1RL1 inhibition; AlphaLISA ST2-Fc/biotin-IL-33 interaction, 1 h; Q01638; actives 2.3% (n = 78,000); inhibition, % for hits at 17 µM; in the data active means inhibition above about 30%
Target sequence (Q01638 whole entry, looked up): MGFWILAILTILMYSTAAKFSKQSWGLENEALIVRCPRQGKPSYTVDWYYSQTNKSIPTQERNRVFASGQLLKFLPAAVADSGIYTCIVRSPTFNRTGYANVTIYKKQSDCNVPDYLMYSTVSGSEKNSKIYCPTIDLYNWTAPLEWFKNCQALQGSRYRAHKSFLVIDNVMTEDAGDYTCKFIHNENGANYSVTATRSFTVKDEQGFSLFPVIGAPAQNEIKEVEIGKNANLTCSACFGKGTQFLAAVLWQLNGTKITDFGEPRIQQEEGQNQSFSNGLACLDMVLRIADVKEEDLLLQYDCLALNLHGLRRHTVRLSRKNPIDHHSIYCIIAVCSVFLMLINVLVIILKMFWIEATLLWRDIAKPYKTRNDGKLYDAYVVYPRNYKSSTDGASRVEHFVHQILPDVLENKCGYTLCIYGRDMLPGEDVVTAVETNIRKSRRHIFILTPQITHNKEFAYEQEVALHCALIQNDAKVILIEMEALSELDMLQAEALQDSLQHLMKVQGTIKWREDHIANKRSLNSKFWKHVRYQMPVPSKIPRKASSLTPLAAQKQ
The depositor's hits bear a star; i = inactive; ! = repeats disagree. This is one part of a sample in which hits are shown more often than they occur.

SMILES	ST2 IL33 inh
Cc1nc(C)c(C(=O)N2CCCC3(CC2)CNC(=O)O3)s1 (stereo not drawn)	i
CCCc1cc2c(=O)c(-c3ccc4c(c3)OCCCO4)c(C)oc2cc1OC(C)=O	i
CC(C)c1cc(C(=O)N(CC2CCN(Cc3ccccc3F)CC2)CC2CCCO2)on1 (stereo not drawn)	i
C=CCN1C(=O)NC(=O)/C(=C/c2cccc(OCc3ccccc3Cl)c2)C1=O	i
COc1cc(N2CCC3(CC2)CNC(=O)O3)ncn1	i
Fc1ccccc1OCCCOc1ccccc1F	i
O=C(NCCc1ccccc1)[C@H](CSCc1ccccc1)N1Cc2ccccc2C1=O	i
Cc1nc(-c2ccccc2)ncc1C(=O)NCC1(O)CCCNCC1 (stereo not drawn)	i
CCS(=O)(=O)N1CCCC(C(=O)NCCCN2CCCCC2C)C1 (stereo not drawn)	i
Cc1ccnc(NC(c2ccncc2)c2ccc3cccnc3c2O)c1 (stereo not drawn)	i
CCSC1=N/C(=C2\C=Cc3ccccc3N2CC)C(=O)S1	73%*
CCC(=O)Nc1c(C)ccc2nsnc12	i
COc1cccc(-n2c(O)c(C=Nc3ccc(Cl)cc3)c3ccccc3c2=O)c1	i
CN1C[C@@H](NC(=O)NCc2ccccc2)C[C@H]1c1nc(-c2ccccc2)no1	i
Cc1cc(=O)oc(C)c1C(=O)NCCc1ccc(Cl)cc1	i
Fc1ccccc1-c1nnc([C@H]2CCN(Cc3ccc4c(c3)OCO4)C2)o1	i
Cc1cc(C)n2ncc(CN3CCN(c4ncccc4C)CC3)c2n1	i
O=S(=O)(c1ccc(Cl)c(Cl)c1Cl)n1ccnc1	i
COc1ccc(CC(=O)N2CC[C@@H](CC(=O)O)[C@@H](CCN3CCN(c4ccccn4)CC3)C2)cc1	i
COc1cc2c(C(=O)NCC3COc4ccccc4O3)cn(CC(C)C)c(=O)c2cc1OC (stereo not drawn)	i
COc1ccc(NC2=C(C)C(=O)CC2)cc1	i
c1cncc(-c2nc(N3CCCCC3)c3ccccc3n2)c1	i
O=C1CSC(c2ccc(Br)cc2)N1c1ccc(F)cc1 (stereo not drawn)	i
Cc1ccc(NC(=O)c2cccc(S(=O)(=O)Nc3cccc(C(=O)O)c3)c2)cc1	i
C=C(C)COc1ccc(C(=O)N2CC[C@H](O)C[C@@H]2C(=O)O)cc1	i
SMILES	ST2 IL33 inh
CCOC(=O)c1c(C)n(-c2ccc(Br)cc2)c2ccc(OC)cc12	i
C/C(=C\c1ccc(-c2ccc(Cl)c(C(=O)O)c2)o1)[N+](=O)[O-]	32%*
CCC(c1ccccc1)c1nc(-c2cccc([N+](=O)[O-])c2)no1 (stereo not drawn)	30%*
CC1CN(S(=O)(=O)c2ccc(Cl)c(C(=O)Nc3ccccc3[N+](=O)[O-])c2)CC(C)O1 (stereo not drawn)	i
O=C(Nc1ccc2nc(-c3ccco3)c(-c3ccco3)nc2c1)N1CCOCC1	36%*
Cc1cc(C)n(-c2ccc3cccc([N+](=O)[O-])c3n2)n1	i
COc1ccc(C(=O)O/N=C(/N)Cc2ccc(Cl)cc2)cc1	i
NNC(=O)CN1CCN(Cc2ccc3c(c2)OCO3)CC1	i
O=C(O)c1ccc(NC(=O)C(Cl)Cl)cc1	i
COc1ccc(C2C(C#N)=C(N)Oc3cc(C)oc(=O)c32)cc1OCc1ccccc1 (stereo not drawn)	32%*
COc1ccccc1C=Nc1ccc(S(=O)(=O)Nc2ccccn2)cc1	i
Oc1oc(-c2ccccc2F)nc1C=Nc1ccc(Cl)cn1	32%*
CC1=NN(c2ccccc2)C(=O)C1C(c1cccc(Cl)c1)C(C#N)C#N (stereo not drawn)	62%*
COc1ccccc1S(=O)(=O)Cc1ccc(C(=O)NCCCN2CCCC2=O)o1	i
Cc1ccc(C)c(S(=O)(=O)Nc2ccccc2Cl)c1	i
COc1ccc(OC)c(C2CC(=O)N3CN(c4ccc(Cl)cc4)CSC3=C2C#N)c1 (stereo not drawn)	i
CN(Cc1cccc(-n2cccn2)c1)Cc1cccs1	i
O=C(Nc1ccccc1O)c1cc2ccccc2oc1=O	34%*
COc1ccc(-c2c3c(=O)n(C)c(=O)n(C)c3c3c(-c4ccccc4)cc(C)nn23)cc1	31%*
CCOC(=O)c1c(NC(=O)c2cc3ccccc3oc2=O)sc2c1CCN(CC)C2	33%*
Cc1nc2c(c(NCc3cnc4c(c3)CCC4)n1)CNC2	i
CC(NC(=O)Cc1cccs1)C(c1cccs1)N1CCN(C)CC1 (stereo not drawn)	i
CC(=O)c1c(C)oc2ccc(N(C(=O)c3ccccc3Cl)S(=O)(=O)c3ccccc3)cc12	i
OCCn1c(-c2ccc(Cl)c(Cl)c2)csc1=Nc1ccccc1	48%*
COc1ccc(S(=O)(=O)NC[C@H]2O[C@@H](CO)[C@@H](O)[C@H]2N2CCN(c3ccccc3OC)CC2)cc1	i
SMILES	ST2 IL33 inh
Oc1c(C=Nc2cccc(F)c2)[nH]c2ccc(Br)c(Cl)c12	32%*
Cc1ccc([N+](=O)[O-])cc1S(=O)(=O)NCCOc1ccccc1	i
CC(C)Cc1nc(CCN2CCCO2)n(-c2ccc(F)cc2)n1	i
O=C(CS(=O)(=O)c1nc(-c2ccccc2)cn1-c1ccccc1)Nc1ccccc1	i
CCOc1ccc2nc(NC(=O)C3(S(=O)(=O)c4ccc(Cl)cc4)CC3)sc2c1	i
CC(=O)Nc1ccc(NC2=CC(=NS(=O)(=O)c3ccc(C)cc3)c3ccccc3C2=O)cc1	48%*
CCOC(=O)c1sc2nc(Cc3ccccc3)[nH]c(=O)c2c1C	i
COc1cc(/C=C2\C(=O)N(c3cccc(Cl)c3)N=C2C)cc(OC)c1OC	i
CC(=O)Nc1nnc(CCS(=O)(=O)c2ccc(Br)cc2)s1	i
Oc1ccc(C=Nc2nc3c(s2)CCCC3)cc1	i
CCc1nc(C)c(C(=O)N2CC[C@@H](c3sccc3C)[C@H](O)C2)o1	i
O=C(CS(=O)(=O)c1cn(Cc2ccccc2Cl)c2ccccc12)NC1CCCCC1	32%*
COc1ccc(C(=O)Nc2c3c(nn2-c2ccc(F)cc2)CS(=O)C3)cc1OC (stereo not drawn)	i
COCCC(=O)N[C@H]1CC[C@]2(C)CC[C@@H]([C@H](C)C(=O)N3CCCC3)[C@H](O)[C@H]2[C@@H]1C	i
CCc1ccc(-c2ccc(C(=O)Oc3ccc(C(=O)OC)cc3)cc2)nc1	i
O=C(N1CCOC(C(F)(F)F)C1)C1(S(=O)(=O)c2ccccc2)CC1 (stereo not drawn)	i
COc1ccc(OC)c(NC(=O)c2cc3ccccc3o2)c1	i
CCOc1ccc(C2C(C#N)=C(N)Oc3n[nH]c(C)c32)cc1 (stereo not drawn)	i
CC1CCc2cc(F)ccc2N1C(=O)c1ccc([N+](=O)[O-])cc1 (stereo not drawn)	i
CCCc1cc(C(=O)Nc2ccc(Br)cc2)no1	i
Cc1ccc(NC2CCCN(C(=O)CN3CCOc4ccccc4C3)C2)cc1C (stereo not drawn)	i
Cc1[nH]nc(-c2ccc(O)c(O)c2O)c1Oc1ccccc1	42%*
O=C(CSc1nnc(Cc2cc(=O)[nH]c(=O)[nH]2)n1-c1ccccc1)NCc1ccccc1	i
O=[N+]([O-])c1ccc(S(=O)(=O)N2CCN(c3ccccc3)CC2)cc1	i
CCn1c2ccccc2c2cc(CN3CCCN(C)CC3)ccc21	i
